Measurements from the supplement of paper PMC11006884.
Of roughly 6,500 targets only a part is listed; those with a hit were picked by preference. About 2% of all pairs of compound and target were hits.

These targets were tested with COC(=O)C#Cc1ccccc1 [methyl 3-phenylpropiolate] (assay: log2 ratio of iodoacetamide-alkyne labeling of the cysteine site, DMSO over compound (competition); higher = stronger covalent engagement of the cysteine by the compound, active = 1 or more). Conditions: 500 µM; treatment time 1 h; system: HEK293T cell lysate.
Method in brief: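 Electrophile (500 µM) or vehicle was added to HEK293T lysate (2 mg/mL) for 1 h at ambient temperature before iodoacetamide alkyne labelling (1 h) and click coupling to sCIP-TMT reagents. After pooling, overnight trypsin digestion at 37 °C, streptavidin enrichment and acid elution, peptides were measured by Orbitrap Eclipse LC-MS/MS with FAIMS and quantified in FragPipe. Each cysteine's log2 competition ratio compares mean control-channel with mean compound-channel reporter intensity, control over compound. Data came from duplicate channels across three replicates, excluding cysteines quantified in only one replicate.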

log2 ratio of iodoacetamide-alkyne labeling, inactive:
CRBN C78 (UniProt Q96SW2) 0.133
HEATR6 C360 (UniProt Q6AI08) 0.657
SNF8 C72 (UniProt Q96H20) 0.2
UniProt Q92616_C36 0.339
ZNF428 C114 (UniProt Q96B54) 0.0848
UniProt Q8NBJ5_C412 0.133
UBR2 C1619 (UniProt Q8IWV8) 0.0476
TBC1D15 C686 (UniProt Q8TC07) 0.635
GBF1 C1766 (UniProt Q92538) 0.302
EP400 C162 (UniProt Q96L91) 0.339
GATAD2B C423 (UniProt Q8WXI9) 0.12
CCAR1 C579 (UniProt Q8IX12) 0.0854
POM121 C461 (UniProt Q96HA1) 0.43
AKT1S1 C61 (UniProt Q96B36) 0.266
MED12 C83 (UniProt Q93074) 0.457
TUBA1C C295 (UniProt Q9BQE3) 0.453
PHIP C612 (UniProt Q8WWQ0) -0.25
APIP C97 (UniProt Q96GX9) 0.129
LPP C468 (UniProt Q93052) 0.118
UniProt Q96L50_C246 0.109
SMC5 C726 (UniProt Q8IY18) 0.249
UniProt Q8WU20_C415 0.241
UniProt Q8IX01_C183 0.451
DHX29 C1025 (UniProt Q7Z478) 0.0649
ARID2 C1512 (UniProt Q68CP9) 0.438

log2 ratio of iodoacetamide-alkyne labeling, active:
FAM122B C155 (UniProt Q7Z309) 1.05
DNAJB14 C77 (UniProt Q8TBM8) 1.08
ISCA2 C146 (UniProt Q86U28) 1.59
MTHFD1L C778 (UniProt Q6UB35) 1.1
FLAD1 C496 (UniProt Q8NFF5) 1.06
NEK9 C11 (UniProt Q8TD19) 1.21
PHF3 C1616 (UniProt Q92576) 1.14
ANKRD11 C1845 (UniProt Q6UB99) 1.24
ACO2 C385 (UniProt Q99798) 1.66
CYFIP1 C98 (UniProt Q7L576) 1.78
